Compound activity as filed in PubChem.
Beta apoptosis: inhibitors of cytokine-induced beta cell apoptosis, primary screen, luminescence. 300,000 tested, 0.8% active. INS-1E cytokine-induced death, ATP luminescence, 48 h; percent of positive-control rescue, neutral wells zero. AID 435005, 2010. protection from apoptosis, % (no concentration beside the values);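 active = Every replicate reaches about 75%, or at least half do and their mean reaches it too, limit read from the data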;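 note: 0% = cytokine-treated negative control wells and 100% = positive control rescue; higher means more ATP so stronger rescue from cytokine killing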
697 NFkB inh: inhibitors of PMA/ionomycin-induced NF-kB reporter, 697 cells, primary screen, B-cell NF-kB inhibitor project, cell-based, luminescence, uHTS; 697 B-cell NF-kB luciferase reporter, 16 h; 330,000 tested, 0.33% active; AID 435022, 2010; inhibition, % at 4 µM; in the data active = inhibition above about 35%
Mdm2-MdmX inh: inhibitors of human Mdm2-MdmX association, primary screen, cell-based, luminescence, split luciferase, SaOS-2, uHTS; SaOS-2 split-luciferase Mdm2/MdmX complementation; inhibition, % at 8 µM; 330,000 tested, 3% active; AID 485346, 2010;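 active = inhibition of at least 50% at 8 µM in the primary screen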
Gli-Sufu block: Gli-Sufu pathway antagonists, primary screen, luciferase luminescence, Sufu-KO-LIGHT cells, uHTS. Sufu-KO-LIGHT fibroblasts, Gli luciferase reporter luminescence. inhibition, % at 5 µM. 340,000 tested, 0.74% active;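 active = inhibition above about 55%, limit read from the data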;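 note: 0% = DMSO-treated cells and 100% = wells with medium but no cells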
Jurkat NFkB inh: inhibitors of induced NF-kB luciferase reporter, primary screen, TCR NF-kB activation inhibitor project, cell-based, luminescence, uHTS | Jurkat, PMA/ionomycin-induced NF-kB luciferase reporter | inhibition, % at 4 µM | AID 435003, 2010 | 330,000 tested, 0.53% active; in the data active = inhibition above about 50%
Mdm2 MdmX conf: Mdm2-MdmX complex disruptors, retested hits, confirmation, luminescence, single concentration; 10,000 tested, 55% active; inhibition, % at 8 µM; Mdm2-MdmX binding, luminescent assay; shares compounds with Mdm2-MdmX inh; in the data active = inhibition above about 40%
FLuc counter: full-length luciferase signal inhibition, confirmation, counter-screen for Mdm2/MdmX interaction inhibitor project, cell-based, single concentration, SaOS-2; shares compounds with Mdm2-MdmX inh; SaOS-2 full-length luciferase counterscreen, luminescence; inhibition, % at 8 µM; 6,200 tested, 77% active;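 active = mean inhibition at 8 µM reaching about 37%, which flags the compound as non-specific, limit read from the data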;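 note: p53-null SaOS-2 cells with luciferase driven by a doxycycline-inducible promoter; compound on cells about two nights before reading with doxycycline added after day one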
* hit, by the source's call; nt = not tested or not shown. Rows were chosen to be rich in hits. Some 4% of all compounds tested hit in one or more screens of this group.

SMILES	Beta apoptosis	697 NFkB inh	Mdm2-MdmX inh	Gli-Sufu block	Jurkat NFkB inh	Mdm2 MdmX conf	FLuc counter
COc1ccccc1C(CCNCc1ccc(N(C)C)cc1)c1ccc(OC(C)C)cc1 (centres undefined)	114*	-13	97*	-29	22	58*	57*
COC1OC2COC(c3ccccc3)OC2C(O)C1NC(=O)c1ccccc1 (centres undefined)	nt	nt	nt	6	nt	nt	nt
O=C(NNc1c2ccccc2nc2ccccc12)C(O)c1ccccc1 (centres undefined)	7	-22	78*	2	7	82*	34
CC1=NN(c2ccccc2)C(=O)/C1=C\C=C\c1ccccc1	39	-57	66*	22	1	45*	29
O=C(CSc1nnc2c3ccccc3c3ccccc3c2n1)Nc1ccccc1F	-5	11	76*	39	-1	-3	nt
CCC(CC)NCc1ccc2c(c1)c1ccccc1n2CC	8	7	57*	28	8	43*	65*
O=c1c(Cl)nc2cc(Cl)ccc2n1CCNc1ncc(C(F)(F)F)cc1Cl	2	10	97*	2	17	43*	7
O=C(COC(=O)COc1ccc(Cl)cc1)NCCNC(=O)COC(=O)COc1ccc(Cl)cc1	8	-9	16	0	4	nt	nt
CC1CC1C(=O)OCC(=O)Nc1cccc([N+](=O)[O-])c1 (centres undefined)	3	5	7	-3	0	nt	nt
O=C(O)c1ccccc1-c1ccccc1C(=O)Nc1nc2ccccc2s1	0	9	-8	-2	-7	nt	nt
FC(F)(F)c1nc2ccccc2n2c(-c3ccc(Cl)cc3Cl)nnc12	3	-17	47	-1	-5	nt	nt
COc1c(Cl)cc(Cl)cc1C(=O)Nc1ccc(C(=O)O)cc1	0	1	-40	0	8	nt	nt
CC1CCN(C(C(=O)O)c2ccccc2)CC1 (centres undefined)	-8	9	-8	2	-25	nt	nt
COc1ccc(C(=O)NNC(=S)NC(=O)c2ccc(OC)cc2)cc1	nt	1	8	-11	-2	nt	nt
NC(=O)c1nc(-c2cccs2)nc2c1[nH]c(=O)n2-c1ccc(F)cc1	42	-31	100*	7	2	67*	81*
COc1ccc(C(N)=O)c(OCC(=O)Nc2cc(C)on2)c1	-5	16	0	2	-3	nt	nt
C[C@@]12C(=O)Nc3cc(Cl)ccc3C(=O)N1[C@H]1c3cc(Br)ccc3OC[C@@H]1[C@@H]2c1ccccc1	23	7	67*	-21	24	72*	31
CCOC(=O)c1ccc(N=c2sc(C(=O)OC)cc(=O)n2-c2ccc(C(=O)OCC)cc2)cc1	24	30	83*	-2	22	-6	nt
Cc1nnc(SCc2nnc(-c3ccccc3Br)o2)s1	-1	1	-1	-11	2	nt	nt
Cc1c(C#N)c(NC(=O)CCl)n(Cc2ccccc2)c1C	3	17	94*	-6	20	86*	38*
COCCNC(=O)/C(C#N)=C/C=C/c1ccccc1[N+](=O)[O-]	-24	-64	53*	-2	28	54*	23
COc1ccc(OC)c(CN2CCC(Cc3ccccc3)CC2)c1	7	12	21	25	19	nt	nt
CC(=O)Nc1ccc(Nc2nc(C)c([N+](=O)[O-])c(Nc3ccccc3)n2)cc1	17	-34	58*	26	17	35	nt
Cc1cc(NC(=O)COC(=O)c2ccccc2NCCO)no1	-9	5	-7	-3	7	nt	nt
CCCCNC(=O)C(C1CCCCC1)N(CCN(C)C)C(=O)CCCN1C(=O)NC(c2ccc(-c3ccccc3)cc2)C(C(=O)OCc2ccccc2)=C1C (centres undefined)	nt	22	97*	nt	nt	57*	1
SMILES	Beta apoptosis	697 NFkB inh	Mdm2-MdmX inh	Gli-Sufu block	Jurkat NFkB inh	Mdm2 MdmX conf	FLuc counter
O=C(CN1C(=O)/C(=C/c2ccccc2)SC1=S)N1CCN(CCc2ccccn2)CC1	-31	-3	84*	-16	14	54*	24
Cc1cc(NC(=O)c2c(F)cccc2Cl)n(-c2nc3ccccc3[nH]2)n1	33	-29	68*	-7	-3	32	nt
CC(=O)c1c(C)[nH]c(C(=O)Nc2cccc(S(=O)(=O)N3CCCCC3)c2)c1C	-1	14	72*	22	0	36	nt
CC(C)(C)C(=O)N(Cc1ccc(Cl)cc1)Cc1cccnc1	-8	-9	-9	-1	2	nt	nt
COC(=O)N1C(=O)[C@](CC(C)C)(c2ccccc2)N1C(=O)OC	-11	nt	nt	-3	nt	nt	nt
CCN(CC)c1ccc(NC(=O)c2ccc(=O)[nH]c2)cc1S(=O)(=O)Nc1ccccc1OC	16	-8	50*	-5	50	56*	54*
CCOC(=O)c1sc(NC(=O)CSc2nc(-c3ccco3)cc(C(F)(F)F)n2)c(C(=O)OC)c1C	-6	12	73*	4	-27	29	17
CCOCCCNC(=O)/C(C#N)=C/c1ccc(Cl)c([N+](=O)[O-])c1	-7	-3	73*	-2	3	2	nt
COc1ccc(NC(=O)CSc2nc3ccccc3c3nc4ccccc4n23)cc1	4	nt	nt	-1	nt	nt	nt
COc1ccc(-c2cc(=O)oc3c(C)c(OC(=O)c4cccs4)ccc23)cc1	9	-8	85*	-9	10	47*	33
CCOC(=O)c1ccccc1NC(=O)C1CCN(c2ncnc3sc(C)c(C)c23)CC1	6	-31	35	49	20	nt	nt
CCSc1nnc(NC(=O)c2nc(S(=O)(=O)Cc3ccc(F)cc3)ncc2Cl)s1	-29	-64	69*	17	-2	26	nt
CCC1(c2ccc(F)cc2)NC(=O)N(CC(=O)N2CCN(S(=O)(=O)c3ccc(C)cc3)CC2)C1=O (centres undefined)	-12	-12	0	4	-8	nt	nt
COc1ccc(C(C[N+](=O)[O-])c2c(-c3ccccc3)cc3ccccn23)c(OC)c1 (centres undefined)	7	1	53*	19	-24	38	71*
CC(C)C[C@@]12C(=O)N(c3ccc(Br)cc3)C(=O)N1[C@H](c1ccc(Br)cc1)[C@@H]1C(=O)N(C(C)(C)C)C(=O)[C@@H]12	11	15	60*	-2	11	70*	52*
Cc1ccc2oc(-c3cccc(N)c3)nc2c1	7	-139	-177	-116	-96	nt	nt
COc1ccc(-c2sc3cc4c(cc3c2-c2ccc(OCCN3CCCCC3)cc2)OCO4)cc1	nt	-26	70*	-5	nt	24	nt
